# Several values for one entry are separate records, joined by “and”; a condition that tells them apart may be missing. Equal values may be shown once. The campaign covered roughly 5,500 compounds. About 2,000 (36%) were called active. Inconclusive results (about 18%) are left out. No stated cut-off is given here; in the data, active means normalized growth mostly below about 0.91 (no sharp cut-off); inconclusive means no clear call, values can overlap the other calls; inactive means mostly above about 0.92. This is one part of the list.
# Assay: chemical genetic growth profiling, strain panel (AID 1159580);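 further: tested at 20 µM; growth read once vehicle control cultures reached saturation at 30 °C; 1 = growth at the plate median or of vehicle wells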
# Settings: S. cerevisiae deletion strains, growth OD
smiles,measurement,setting,value
CC/C(=C(\c1ccccc1)c1ccc(OCCN(C)C)cc1)c1ccccc1,normalized growth,"locus YAL013W, strain DEP1, stronger effect = lower value",0.0667 (active)
same,normalized growth,"locus YAL021C, strain ccr4, stronger effect = lower value",0.0669 (active)
same,normalized growth,"locus YAL026C, strain drs2, stronger effect = lower value",0.0635 (active)
same,normalized growth,"locus YAL030W, strain snc1, stronger effect = lower value",0.0686 (active)
same,normalized growth,"locus YAL040C, strain CLN3, stronger effect = lower value",1.04 (inactive)
same,normalized growth,"locus YBL061C, strain skt5, stronger effect = lower value",0.072 (active)
same,normalized growth,"locus YBR009C, strain hhf1, stronger effect = lower value",0.0625 (active)
same,normalized growth,"locus YBR021W, strain FUR4, stronger effect = lower value",0.0845 (active)
same,normalized growth,"locus YBR023C, strain chs3, stronger effect = lower value",0.0749 (active)
same,normalized growth,"locus YBR171W, strain sec66, stronger effect = lower value",0.383 (active)
same,normalized growth,"locus YBR229C, strain ROT2, stronger effect = lower value",0.0463 (active)
same,normalized growth,"locus YBR231C, strain swc5, stronger effect = lower value",0.0729 (active)
same,normalized growth,"locus YBR279W, strain paf1, stronger effect = lower value",0.122 (active)
same,normalized growth,"locus YCL011C, strain gbp2, stronger effect = lower value",0.0716 (active)
same,normalized growth,"locus YCL016C, strain dcc1, stronger effect = lower value",0.122 (active)
same,normalized growth,"locus YCL029C, strain bik1, stronger effect = lower value",0.0615 (active)
same,normalized growth,"locus YCL061C, strain MRC1 (second series), stronger effect = lower value",0.311 (active)
same,normalized growth,"locus YCL069W, strain vba3, stronger effect = lower value",0.0995 (active)
same,normalized growth,"locus YCR088W, strain abp1, stronger effect = lower value",0.0758 (active)
same,normalized growth,"locus YDL005C, strain med2, stronger effect = lower value",0.382 (active)
same,normalized growth,"locus YDL035C, strain GPR1, stronger effect = lower value",0.0496 (active)
same,normalized growth,"locus YDL040C, strain nat1, stronger effect = lower value",0.312 (active)
same,normalized growth,"locus YDL074C, strain BRE1, stronger effect = lower value",0.0746 (active)
same,normalized growth,"locus YDL101C, strain DUN1, stronger effect = lower value",0.0532 (active)
same,normalized growth,"locus YDL134C, strain PPH21, stronger effect = lower value",0.0467 (active)
same,normalized growth,"locus YDL185W, strain tfp1, stronger effect = lower value",0.606 (active)
same,normalized growth,"locus YDL192W, strain arf1, stronger effect = lower value",0.062 (active)
same,normalized growth,"locus YDR001C, strain nth1, stronger effect = lower value",0.0956 (active)
same,normalized growth,"locus YDR069C, strain doa4, stronger effect = lower value",0.068 (active)
same,normalized growth,"locus YDR101C, strain arx1, stronger effect = lower value",0.0613 (active)
same,normalized growth,"locus YDR137W, strain rgp1, stronger effect = lower value",0.461 (active)
same,normalized growth,"locus YDR150W, strain NUM1, stronger effect = lower value",0.0558 (active) and 0.416 (active)
same,normalized growth,"locus YDR159W, strain sac3, stronger effect = lower value",0.0992 (active)
same,normalized growth,"locus YDR162C, strain NBP2, stronger effect = lower value",0.046 (active)
same,normalized growth,"locus YDR195W, strain ref2",0.166 (active)
same,normalized growth,"locus YDR297W, strain sur2, stronger effect = lower value",0.0894 (active)
same,normalized growth,"locus YDR318W, strain mcm21, stronger effect = lower value",0.0655 (active)
same,normalized growth,"locus YDR334W, strain swr1, stronger effect = lower value",0.0759 (active)
same,normalized growth,"locus YDR335W, strain msn5, stronger effect = lower value",0.103 (active)
same,normalized growth,"locus YDR363W, strain ESC2, stronger effect = lower value",0.174 (active)
same,normalized growth,"locus YDR388W, stronger effect = lower value",0.0557 (active)
same,normalized growth,"locus YDR392W, strain spt3, stronger effect = lower value",0.0847 (active)
same,normalized growth,"locus YDR502C, strain sam2, stronger effect = lower value",0.0692 (active)
same,normalized growth,"locus YEL003W, strain gim4, stronger effect = lower value",0.127 (active)
same,normalized growth,"locus YEL037C, strain rad23, stronger effect = lower value",0.093 (active)
same,normalized growth,"locus YEL061C, strain CIN8 (second series), stronger effect = lower value",0.243 (active)
same,normalized growth,"locus YEL061C, strain CIN8, stronger effect = lower value",0.0479 (active)
same,normalized growth,"locus YER002W, strain NOP16, stronger effect = lower value",1.02 (inactive)
same,normalized growth,"locus YER015W, strain faa2, stronger effect = lower value",0.117 (active)
same,normalized growth,"locus YER016W, strain bim1, stronger effect = lower value",0.164 (active)
same,normalized growth,"locus YER110C, stronger effect = lower value",0.072 (active)
same,normalized growth,"locus YER111C, strain swi4, stronger effect = lower value",0.372 (active)
same,normalized growth,"locus YER155C, strain BEM2 (second series), stronger effect = lower value",0.668 (active)
same,normalized growth,"locus YER155C, strain BEM2, stronger effect = lower value",0.0653 (active)
same,normalized growth,"locus YER167W, strain BCK2, stronger effect = lower value",0.05 (active)
same,normalized growth,"locus YFR010W, strain ubp6, stronger effect = lower value",0.0799 (active)
same,normalized growth,"locus YGL078C, strain dbp3, stronger effect = lower value",0.901 (active)
same,normalized growth,"locus YGL086W, strain mad1, stronger effect = lower value",0.0577 (active)
same,normalized growth,"locus YGL167C, strain pmr1, stronger effect = lower value",0.196 (active)
same,normalized growth,"locus YGL173C, strain kem1, stronger effect = lower value",0.168 (active)
same,normalized growth,"locus YGL227W, strain vid30, stronger effect = lower value",0.143 (active)
same,normalized growth,"locus YGL240W, strain doc1, stronger effect = lower value",0.436 (active)
same,normalized growth,"locus YGL248W, strain PDE1, stronger effect = lower value",0.0453 (active)
same,normalized growth,"locus YGL253W, strain hxk2, stronger effect = lower value",0.0687 (active)
same,normalized growth,"locus YGR078C, strain PAC10, stronger effect = lower value",0.0556 (active) and 0.48 (active)
same,normalized growth,"locus YGR135W, strain pre9, stronger effect = lower value",0.0678 (active)
same,normalized growth,"locus YGR229C, strain SMI1, stronger effect = lower value",0.061 (active) and 0.0615 (active)
same,normalized growth,"locus YGR252W, strain gcn5, stronger effect = lower value",0.155 (active)
same,normalized growth,"locus YHR013C, strain ard1, stronger effect = lower value",0.174 (active)
same,normalized growth,"locus YHR027C, strain rpn1, stronger effect = lower value",0.102 (active)
same,normalized growth,"locus YHR030C, strain SLT2, stronger effect = lower value",0.0499 (active) and 0.883 (inactive)
same,normalized growth,"locus YHR079C, strain IRE1 (second series), stronger effect = lower value",0.0574 (active)
same,normalized growth,"locus YHR079C, strain IRE1, stronger effect = lower value",0.883 (inactive)
same,normalized growth,"locus YHR094C, strain hxt1, stronger effect = lower value",0.059 (active)
same,normalized growth,"locus YHR129C, strain ARP1, stronger effect = lower value",0.0531 (active)
same,normalized growth,"locus YHR142W, strain chs7, stronger effect = lower value",0.0883 (active)
same,normalized growth,"locus YHR200W, strain rpn10, stronger effect = lower value",0.0609 (active)
same,normalized growth,"locus YIL066C, strain RNR3, stronger effect = lower value",0.0471 (active)
same,normalized growth,"locus YIL073C, strain SPO22, stronger effect = lower value",0.158 (active)
same,normalized growth,"locus YIL125W, strain kgd1, stronger effect = lower value",0.91 (active)
same,normalized growth,"locus YIR030C, strain dcg1, stronger effect = lower value",0.0575 (active)
same,normalized growth,"locus YJL092W, strain hpr5, stronger effect = lower value",0.0913 (active)
same,normalized growth,"locus YJL095W, strain BCK1 (second series), stronger effect = lower value",0.0594 (active)
same,normalized growth,"locus YJL095W, strain BCK1, stronger effect = lower value",0.0507 (active) and 0.883 (inactive)
same,normalized growth,"locus YJL115W, strain asf1, stronger effect = lower value",0.155 (active)
same,normalized growth,"locus YJL129C, strain trk1, stronger effect = lower value",0.159 (active)
same,normalized growth,"locus YJL134W, strain LCB3, stronger effect = lower value",0.0479 (active)
same,normalized growth,"locus YJL154C, strain vps35, stronger effect = lower value",0.078 (active)
same,normalized growth,"locus YJL164C, strain tpk1, stronger effect = lower value",0.0754 (active)
same,normalized growth,"locus YJL166W, strain qcr8, stronger effect = lower value",0.0964 (active)
same,normalized growth,"locus YJL168C, strain set2, stronger effect = lower value",0.057 (active)
same,normalized growth,"locus YJL187C, strain SWE1 (second series), stronger effect = lower value",0.046 (active)
same,normalized growth,"locus YJR043C, strain POL32, stronger effect = lower value",0.0587 (active)
same,normalized growth,"locus YJR066W, strain TOR1, stronger effect = lower value",0.888 (inactive)
same,normalized growth,"locus YJR075W, strain HOC1, stronger effect = lower value",0.0611 (active) and 0.54 (active)

# From PubChem BioAssay AID1159580 (chemical genetic matrix, 2015)
